A number with no mark means an inactive call. Activity calls are given as the source filed them. How the calls were made is not given here.
Test: C difficile toxins, biochemical counterscreen, UDPG substrate absence, confirmatory dose response (AID 720650)
Details: series mostly up to 19.5 µM; activity change, negative = inhibition: at the top concentration

Compound | activity change, negative = inhibition | AC50
COc1ccc(/C=C\c2onc(C)c2S(=O)(=O)N2CCC(C(=O)NCCC(C)C)CC2)cc1 | -18.3% | 
CN(C(=O)COC(=O)CNC(=O)c1ccccc1Cl)c1ccccc1 | -13.6% | 
Cc1ccccc1COc1ccc2oc(C)c(C(=O)O)c2c1 | -13.2% | 
CN(C)CCNC(=O)c1cc2c(s1)-c1ccc(Cl)cc1SC2 |  | > 39 µM
COc1cccc2sc(NNC(=O)C3COc4ccccc4O3)nc12 (stereo unspecified) |  | 0.972 µM (active)
COC(=O)C1=C(c2ccc(F)cc2OCc2ccccc2)C[C@@H]2CC[C@H]1N2C(=O)N1CCCC1 | -8.05% | 
CCOC(=O)c1sc(=S)[nH]c1C |  | > 39 µM
COc1ccc(-c2ccc3c(c2)[C@H]2[C@H](CCN2C(=O)Cc2cccnc2)[C@@H](CO)N3C)cc1 |  | 14.7 µM (active)
Cc1nc(S(=O)(=O)N(C)Cc2ccccc2)c(C#N)c(C)c1Cl | -9.25% | 
Cc1ccc(/C=C/c2onc(C)c2S(=O)(=O)N2CCC(C(=O)NC(C)(C)C)CC2)cc1 | -0.872% | 
COc1ccccc1C(=O)Nc1cccc(Oc2c(F)c(F)c(F)c(F)c2F)c1 |  | > 39 µM
O=c1ccc2cc(O)c(O)cc2o1 | -20.8% | 
CC1(C)CC(=O)C(C=Nc2ccc(O)cc2)=C(O)C1 |  | 5.68 µM (active)
COc1cc(/C=N/NC(=O)C2(O)c3ccccc3-c3ccccc32)ccc1O | -11.3% | 
O=C(NCCc1ccc(Cl)cc1)C1CCN(S(=O)(=O)c2ccc(Br)s2)CC1 | -4.2% | 
CN(C(=O)Cn1c(=O)oc2cc(S(=O)(=O)N3CCCC3)ccc21)C1CCCCC1 | -7.83% | 
